High-throughput results as filed in PubChem.
HCV inh – HCV inhibition; AID 651820; Huh7.5.1 HCVcc-Cre infection, luciferase reporter, 44 h; 340,000 compounds, 3.4% hits; Potency, µM (doses to about 41.8 µM), without a hit: top-dose activity change, negative = inhibition, usual class: inhibitors
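Whole-lifecycle infectious HCVcc-Cre system; cells 1,000/well, compound then virus (~0.5 moi) added 4 h after plating, 44 h culture. Luciferase read 15 sec following 15 min substrate incubation, room temp.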
AMA1-RON2 inh – AMA1-RON2 (P. falciparum) interaction inhibition | AlphaScreen AMA1-biotinylated RON2 peptide binding | Potency, µM (highest dose often 58.2 µM), for inactives: at the top dose activity change, negative = inhibition, actives largely listed as inhibitors | 360,000 compounds, 0.2% hits;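 further: 0% = vehicle wells and -100% = peptide control; nearly all actives have a fitted effect of over 45% in size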
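AMA1 (3D7) with his tag at 25 nM final met compounds first, then biotinylated RON2 peptide at 25 nM; detection used donor plus acceptor beads, 10 µg/mL apiece, read by AlphaScreen after 30 min at room temperature.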
Pf growth 96h – inhibits malaria parasite growth, 96 h; P. falciparum luciferase reporter growth, 96 h; Potency, µM (top dose mostly 28.7 µM), for inactives: top-dose activity change, negative = inhibition, most hits filed as inhibitors; 320,000 compounds, 6.9% hits
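Erythrocytes infected with luciferase-expressing P. falciparum were dispensed at 2% hematocrit and 0.05% parasitemia (final), then incubated with compounds 96 hours at 37 C in 5% CO2. Luminescence after detection reagent addition reported growth.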
AmpC inh no detg – blocks E. coli AmpC beta-lactamase in detergent-free assay; P00811; AmpC nitrocefin hydrolysis, absorbance 480 nm, 0.0001% Triton; Potency, µM (titrated, usually from 57.1 µM), for the others: top-dose activity change, negative = inhibition, actives largely listed as inhibitors; 330,000 compounds, 0.52% hits;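 further: plate controls were no compound for no effect and no enzyme for full effect; nearly all actives have a fitted effect of over 20% in size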
Target sequence (P00811 whole entry, looked up): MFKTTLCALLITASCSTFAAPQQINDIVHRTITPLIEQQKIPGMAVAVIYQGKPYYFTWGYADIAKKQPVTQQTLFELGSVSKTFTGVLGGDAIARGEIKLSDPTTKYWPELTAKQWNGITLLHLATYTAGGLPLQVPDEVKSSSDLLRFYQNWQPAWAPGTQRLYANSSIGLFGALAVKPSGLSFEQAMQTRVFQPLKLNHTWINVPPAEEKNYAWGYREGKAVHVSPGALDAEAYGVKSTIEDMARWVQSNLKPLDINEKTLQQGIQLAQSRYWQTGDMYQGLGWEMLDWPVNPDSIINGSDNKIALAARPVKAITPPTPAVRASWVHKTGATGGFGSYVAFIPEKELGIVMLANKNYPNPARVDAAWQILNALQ
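AmpC (5.3 nM in the dispensed reagent) in 20 mM phosphate pH 7.0 with 0.01% (detergent screen) or 0.0001% Triton X-100 was preincubated with compounds for 15 min at room temperature. Nitrocefin was then added from an 800 uM solution, and hydrolysis was followed at 480 nm.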
Pf growth 48h – P. falciparum growth inhibition at 48 hours (one generation). P. falciparum luciferase growth in erythrocytes, 48 h. Potency, µM (titrated, usually from 28.7 µM), inactives show at the highest dose activity change, negative = inhibition, usual class: inhibitors. 310,000 compounds, 5.9% hits. AID 504832
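Luminescence readout; reporter = integrated firefly luciferase in P. falciparum. RBC culture at 2% hematocrit, 0.1% parasitemia final, 37 C/5% CO2; decreased signal taken as growth inhibition.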
AmpC detergent – blocks E. coli AmpC beta-lactamase in detergent assay | AmpC hydrolysis of nitrocefin, absorbance 480 nm, 0.01% Triton | P00811 | Potency, µM (doses to about 114 µM), inactives show top-dose activity change, negative = inhibition, most hits filed as inhibitors | 370,000 compounds, 0.041% hits;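 further: 0% = no-compound wells and -100% = no-enzyme wells; nearly all actives have a fitted effect of over 25% in size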
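20 mM phosphate pH 7.0 + 0.01% (detergent screen) or 0.0001% Triton X-100; 5.3 nM AmpC reagent; cpd preinc 15 min RT; nitrocefin (800 uM stock) to start; A480 q20 s × 4 min; Activity was normalised to no-enzyme and no-compound control wells.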
* marks the source's active call; other numbers are inactive results; ? = inconclusive; · = no result given; [ ] = remark or other dose. The list is not random: actives were taken first. Their share in the collection is about 11%. The call rests on the fitted dose curve; in most records, active means well fitted curve in the direction sought with a large enough effect; inconclusive means small, poorly fitted or top-dose-only effect, or another doubt; inactive means no such curve, though single readings can be large; an effect the other way counts as inactive or inconclusive. Unless noted, on the % scale 0 is the no-effect control and ±100 the full control effect; potency means the concentration at half of the fitted maximal effect.

SMILES	HCV inh	AMA1-RON2 inh	Pf growth 96h	AmpC inh no detg	Pf growth 48h	AmpC detergent
CC1CCc2onc(C(=O)N3CCN(c4ccccc4)CC3)c2C1 (stereo unspecified)	·	·	·	·	·	20.8%
COc1ccc(OC)c(-n2c(SCC(=O)Nc3cc(C)on3)nnc2-c2c[nH]c3ccccc23)c1	-0.7%	0.0%	4.65µM*	-17.2%	·	-3.1%
COc1ccc(OC)c(/C=C(\C#N)c2nc(-c3ccc(F)cc3)cs2)c1	·	·	·	·	·	1.9%
COc1ccc(-c2nc3c(c(=O)[nH]c(=O)n3Cc3ccccc3)n2Cc2ccccc2)cc1	12.6µM*	?	·	-48.2%	?	-14.6%
Cc1ccc(C(C(=O)NC2CCCC2)N2CCCCC2)cc1 (stereo unspecified)	9.0%	2.4%	1.85µM*	-44.1%	?	-10.7%
c1ccc(CCNc2ncnc3ccccc23)cc1	1.12µM*	7.8%	-5.5%	-18.5%	278.2%	-7.7%
C=CCN=c1scc(-c2ccc(F)cc2)n1/N=C/c1ccccn1	?	?	?	41.7%	?	-6.4%
O=C(CC(c1ccccc1)c1cc(Br)ccc1O)NCC1(c2ccccc2)CCCC1 (stereo unspecified)	·	·	·	·	·	1.3%
COc1ccc(/C=N/NC(=S)N[C@H]2CC3CCC2C3)cc1 (stereo partly specified)	-30.4%	54.7%	5.22µM*	-37.2%	4.15µM*	-5.3%
CCCNC(=O)C1CCN(c2ccc(S(=O)(=O)N3CCOCC3)cc2Cl)CC1	7.5%	-4.3%	?	9.0%	13.1µM*	-12.6%
CN(CC(=O)NCc1ccccn1)S(=O)(=O)c1ccc(F)cc1	30.4%	-4.9%	14.7µM*	-6.0%	16.9%	7.6%
Fc1cccc(CN2CCN(Cc3nc(CCc4ccccc4)no3)CC2)c1	5.1%	-8.9%	10.4µM*	178.0%	34.8%	9.9%
O=C(NC1CC(=O)N(c2cccc(F)c2)C1)C1CCCC1 (stereo unspecified)	·	·	·	·	·	-0.8%
CCOC(=O)C1CCN(C2=NC(=O)/C(=C/c3ccccc3OC)S2)CC1	3.7%	7.8%	16.6%	54.3%	?	-1.8%
Cc1cc(C)cc(NC(=O)C(=O)NCC(c2cccnc2)N2CCOCC2)c1 (stereo unspecified)	·	·	·	·	·	0.4%
O=C(NCCCN1CCOCC1)c1ccccc1N1C(=O)[C@@H]2Cc3c([nH]c4ccccc34)C(c3ccc(F)cc3)N2C1=O (stereo partly specified)	-19.2%	-26.2%	?	342.8%	13.1µM*	-6.0%
CCN(CC)CCNC(=O)c1cccc(NC(=O)C(=O)c2cc(Br)ccc2NC(C)=O)c1	-29.5%	8.7%	?	29.1%	10.4µM*	-14.9%
COc1cc(C(=O)OCCN2CCOCC2)ccc1O	11.4%	5.5%	78.4%	-8.9%	-3.3%	-0.9%
O=C(Nc1cccnc1)c1ccc(Cl)c(S(=O)(=O)N2CCCCCC2)c1	?	-5.5%	·	-5.5%	10.4µM*	?
CCCCNC(=O)CSc1nc2nc(C)c(Cc3ccccc3C)c(C)n2n1	·	·	·	·	·	-1.0%
C=C1c2cccc(O)c2C(O)=C2C(=O)[C@]3(O)C(O)=C(C(N)=O)C(=O)[C@@H](N(C)C)[C@@H]3[C@@H](O)[C@H]12	5.0%	3.16µM*	0.465µM*	-31.9%	?	?
Cc1ccc(S(=O)(=O)Nc2ccccc2C(=O)Nc2nc(-c3ccc(F)cc3)cs2)cc1	6.31µM*	-4.5%	?	-56.8%	13.1µM*	?
c1ccc(CNc2nc(-c3ccccc3)nc3ccccc23)cc1	?	4.6%	-91.2%	-54.9%	?	-16.4%
CNS(=O)(=O)c1cn(CC(=O)Nc2cccc(OC)c2)cc1S(=O)(=O)NC	·	·	·	·	·	3.1%
Cc1ccc(S(=O)(=O)NCc2ccc(C(=O)N3CCc4ccccc4C3)cc2)cc1	?	2.9%	6.57µM*	-5.0%	?	2.3%
SMILES	HCV inh	AMA1-RON2 inh	Pf growth 96h	AmpC inh no detg	Pf growth 48h	AmpC detergent
COc1cc2cc(C(c3nnnn3C3CCCC3)N3CCc4ccccc43)c(=O)[nH]c2cc1OC (stereo unspecified)	-18.4%	1.7%	9.28µM*	126.5%	?	-19.5%
O=C(NCCc1ccccc1Cl)c1ccc2c(=O)n(-c3ccccc3)c(=O)[nH]c2c1	·	·	·	·	·	-5.1%
CC(=O)c1ccc(N2C(=O)N(Cc3ccccc3C#N)c3ccccc3S2(=O)=O)cc1	·	·	·	·	·	6.9%
CC(=O)Nc1sc2c(c1CN1CCCC1)CCCC2	?	-1.7%	?	-2.3%	?	2.5%
Fc1ccc(-n2nnc(-c3cccnc3)n2)cc1	0.9%	4.2%	97.6%	-3.0%	112.8%	5.9%
CCn1c(C)c(C)c2cc(C(=O)NCCN3CCCCCC3)ccc21	12.6µM*	-20.0%	?	123.2%	0.0%	-4.5%
COc1ccccc1-c1cc(C(=O)N2CCN(c3ccccc3OC)CC2)no1	?	-13.3%	9.8%	129.9%	11.5%	-11.8%
CCCCn1nc(NC(=O)CC(C)C)c2cc3cc(OC)ccc3nc21	?	-2.7%	?	-12.8%	?	1.3%
Cc1ccc(Cl)cc1NC(=O)C(=O)NCCc1sc(-c2ccc(F)cc2)nc1C	·	·	·	·	·	13.0%
C/C=C(\C)C(=O)Nc1cccc(C2=NOC3(C2)C[C@@H](C(N)=O)N(C(=O)c2ccccc2C(=O)c2ccccc2)C3)c1 (stereo partly specified)	3.4%[8.37 µM]	-7.4%	?	159.9%	?	0.8%
CNC(=O)c1ccc(-n2nc(C)cc2-c2ccccc2)cc1	-6.1%	-7.2%	?	33.8%	1.65µM*	0.8%
CCCN1C(=O)c2cc(C(=O)Nc3ccccc3CC)ccc2C1O (stereo unspecified)	-12.1%	6.0%	10.4µM*	-2.7%	·	-13.0%
Cc1ccc(N2CC(C(=O)OCC(=O)c3ccc[nH]3)CC2=O)cc1 (stereo unspecified)	-1.2%	12.2%	20.2%	-32.1%	2.9%	-11.6%
CCc1cccc(C)c1NC(=S)NCCc1c(C)[nH]c2ccc(C)cc12	35.5µM*	30.7%	14.7µM*	-30.1%	?	-1.5%
CCCC(=O)OC1=CN(Cc2ccccc2)S(=O)(=O)c2ccccc21	·	·	·	·	·	9.2%
CC1=CC(C)(C)N(C(=O)C(C)N2C(=O)c3ccccc3C2=O)c2c(C)cc(C)cc21 (stereo unspecified)	-0.4%	·	·	79.8%	10.4µM*	-4.8%
CCOC(=O)c1cc2c(=O)n3cccc(C)c3nc2n(CC(C)C)c1=NC(=O)c1ccco1	?	11.2%	3.7µM*	-1.1%	?	-7.3%
Cn1c(=O)c2c(-c3ccc(C(C)(C)C)cc3)n(N3CCOCC3)cc2n(C)c1=O	8.8%	2.1%	?	-10.3%	6.1%	35.5µM*
O=C(O)[C@@H](O)[C@@H](O)[C@H](O)[C@H](O)CO	·	·	8.49µM*	·	6.01µM*	·
